For 40 compounds, inhibition results are on record in PubChem BioAssay.

Structures are written as SMILES. Active and inactive are the calls of the source. Cut-off read from the data, not from the text of the source: active = inhibition above about 36%; inactive = the rest.

The subject of this experiment is transactivating tegument protein VP16 (Human herpesvirus 1). The experiment is described as follows: VP16 transactivation reporter inhibitors, counter-screen for SRC2 inhibitor project, cell-based, luminescence, single concentration (AID 652007). The conditions noted are these: cell-based VP16 transactivation luciferase reporter, at 8.9 µM, stronger effect = higher value. Background: The purpose of a counterscreen is to sort out artefacts and off-target activity.
On to `COc1cc(OC)cc(C2=Cc3ccc(OC)cc3C(CC(C)=O)N2c2ccc(C#CC3(O)CCCCC3)cc2)c1` (stereo not given), for which the inhibition was -2.24% (inactive). Under `CN(C)Cc1ccc(-c2nc3cccc4c3n2CCNC4=O)cc1` stands -27.9% (inactive); under `O=c1c2ccccc2sn1-c1ccccc1`, -5.09% (inactive); under `CCc1sc(NC(=O)CN2CCOCC2)nc1-c1ccccc1`, -0.48% (inactive).

For the compound `CC(=O)Nc1cc(=O)c2cccnc2[nH]1`, the inhibition was -8.33% (inactive). As to `O=C(O)CCC(=O)Nc1ccc(C(=O)OC2CCCCC2)cc1`, the inhibition was 11.1% (inactive). For the compound `COc1cc(CNc2ccc3[nH]c(=O)[nH]c3c2)cc(Br)c1OCc1ccc(F)cc1`, the inhibition was 1.78% (inactive). Take `N#Cc1c(NC(=O)CSc2ncn[nH]2)sc2c1CCCC2`: the inhibition is 84% (active). With `Fc1ccc(CNC2CCN(Cc3ccccc3)CC2)cc1`, the inhibition is 7.5% (inactive). On to `CCn1c(Cl)c(C=O)s/c1=N\S(=O)(=O)c1ccccc1`, for which the inhibition is 59.6% (active). Under `Cc1ccc(Nc2nc(N)nc(CN3CCN(Cc4ccc5c(c4)OCO5)CC3)n2)cc1` stands -10.2% (inactive).

With `CC(=O)Nc1cccc(NC(=O)CSc2nc(C3CC3)nc3ccccc23)c1`, the inhibition is -2.73% (inactive).

In the case of `CN(Cc1ccc(OC(F)F)cc1)C(=O)c1ccc(S(=O)(=O)N(C)c2ccccc2)cc1`, the inhibition is -22.2% (inactive). Under `O=C(CCCN1C(=O)/C(=C/c2ccccc2Cl)SC1=S)NNC(=O)c1cccnc1` stands 34.3% (inactive); under `O=C(CCc1ccncc1)N1CCCC(Nc2ccc(F)c(F)c2)C1` (stereo not given), -3.61% (inactive); under `CN(Cc1ccccc1)S(=O)(=O)c1ccc(Cl)c(C(=O)NCCCN2CCOCC2)c1`, -5.53% (inactive). Under `Cc1cccc(C)c1NC(=O)CN1CCN(C/C=C/c2ccccc2)CC1` stands -15.1% (inactive); under `CN1CCN(S(=O)(=O)c2cccc(C(=O)Nc3ccc(Br)cc3Br)c2)CC1`, 12.2% (inactive); under `CC(=NNc1ccc2ccccc2n1)c1ccccn1`, 83.8% (active). Regarding `O=C(N/N=C/c1ccc([N+](=O)[O-])s1)c1ccccc1`, the inhibition was 34.9% (inactive). In the case of `CCOc1ccc(-n2c(C)nc3cc(C(=O)NCC4CCCO4)ccc32)cc1` (stereo not given), the inhibition was -16.6% (inactive). Under `COc1ccc(CNCc2ccc(C(F)(F)F)cc2)cc1OC` stands 0.19% (inactive). Under `Cc1cc(=O)c2ccccc2n1Cc1ccccc1` stands -10.6% (inactive); under `NNC(=O)COc1ccc(C(F)(F)F)cc1`, -3.76% (inactive); under `Cc1csc(NC(=O)CSc2ccc([N+](=O)[O-])cn2)n1`, -0.96% (inactive). Under `COC(=O)c1cnn(-c2ccc(Cl)cc2)c1/C=N/NC(N)=S` stands 22% (inactive); under `CCOc1cc(/C=C2/NC(=O)N(Cc3ccccc3F)C2=O)ccc1O`, 4.78% (inactive). Regarding `N/C(=N\OC(=O)c1ccc2ccccc2c1)c1ccccn1`, the inhibition was -38.3% (inactive). Under `Cc1cc2c(cc1C)C(=O)NC(C)(C)C2` stands 2.03% (inactive); under `CCN(CC)S(=O)(=O)c1ccc(C)c(NC(=S)NC2CCCCC2)c1`, 8.38% (inactive). With `Cc1ccc(CS(=O)(=O)c2ncc(Cl)c(C(=O)Nc3nnc(C(C)C)s3)n2)cc1`, the inhibition was 27.3% (inactive).

On to `Cc1nc([N+](=O)[O-])c(Br)n1Cc1ccc(Cl)c(Cl)c1`, for which the inhibition is 10.6% (inactive). Under `O=C(c1ccco1)N1CCN(C(=O)N2c3ccccc3Sc3ccccc32)CC1` stands 6.34% (inactive).

As to `CCCCCCCCN1C(=O)[C@H](CC(=O)NCCCC)C[C@@]2(C(=O)OCC)CCCC=C12`, the inhibition was -14% (inactive).

`CC1=CC(C)(C)Nc2ccc(OC(=O)c3cccnc3)cc21`: the inhibition was -32.4% (inactive). Take `CCCCc1ccc(N/C(N)=N/c2nc(C)cc(C)n2)cc1`: the inhibition is 30.2% (inactive).

For the compound `COc1ccccc1/C=C/C(=O)c1cc(Br)ccc1OC(=O)c1ccco1`, the inhibition was -1.7% (inactive). Under `CCOC(=O)[C@]12CCC=C1N(CCC1=CCCCC1)C(=O)[C@H](CC(=O)N1CCC(c3ccccc3)CC1)C2` stands 1.35% (inactive); under `COc1ccc(CNC(=O)C2CCCN(Cc3nc(-c4cccc(C)c4)oc3C)C2)cc1` (stereo not given), -10.5% (inactive).

As to `O=C1C=CC2C3C(=O)N(c4ccccc4)C(=O)C3C1N2Cc1ccccc1` (stereo not given), the inhibition was 30.5% (inactive).

One may read the inhibition as the drop in the measured response relative to a control, in per cent.
